From PubChem BioAssay AID624311 (Broad Institute, 2012) come the findings set out here.

SMILES strings stand for the structures. Activity calls are given as the source filed them.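 How the source made its calls: active means fluorescence dropping 30% or more below neutral controls, activity change at or below -30%; inactive means the rest.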

The assay concerns the target Protein disulfide-isomerase (Homo sapiens) (UniProt P07237). Put plainly: PDI-driven insulin aggregation, ProteoStat dye readout – biochemical, fluorescence, dry powder samples, orthogonal assay for PDI inhibitor project, confirmation (AID 624311).

Protein disulfide-isomerase (Homo sapiens), sequence (P07237 whole entry, looked up): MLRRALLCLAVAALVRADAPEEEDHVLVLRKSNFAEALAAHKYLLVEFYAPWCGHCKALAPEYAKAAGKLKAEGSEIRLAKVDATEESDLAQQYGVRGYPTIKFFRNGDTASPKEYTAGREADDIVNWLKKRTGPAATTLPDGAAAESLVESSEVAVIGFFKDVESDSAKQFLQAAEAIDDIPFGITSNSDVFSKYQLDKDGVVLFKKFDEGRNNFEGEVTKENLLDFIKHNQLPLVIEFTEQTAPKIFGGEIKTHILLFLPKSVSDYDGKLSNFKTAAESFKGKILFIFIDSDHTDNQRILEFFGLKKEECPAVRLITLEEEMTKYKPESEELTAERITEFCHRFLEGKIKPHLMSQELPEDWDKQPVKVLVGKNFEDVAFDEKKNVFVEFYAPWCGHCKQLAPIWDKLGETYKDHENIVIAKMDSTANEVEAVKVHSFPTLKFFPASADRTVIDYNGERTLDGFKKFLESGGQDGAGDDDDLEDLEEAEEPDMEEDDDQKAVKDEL

On to `C[C@H]1CN([C@@H](C)CO)C(=O)c2cccc(NS(C)(=O)=O)c2O[C@H]1CN(C)Cc1ccc(Oc2ccccc2)cc1`, for which the call was inactive.
